Each structure is given as a SMILES string. Where “and” joins values, the source holds several entries; their conditions need not be identical. Equal values may be shown once. Records with an inconclusive call do not appear. A structure can be active in one record and inactive in another. Calls of active or inactive are those of the source. The calls were made as follows, unless noted: active = hit-call score of the fitted dose curve at least 0.9, where 1 is the maximum; inconclusive = response in the unintended direction; inactive = score below 0.9.

In test [1] the target is Voltage-gated inwardly rectifying potassium channel KCNH2 (Homo sapiens) (UniProt Q12809). The test can be described thus: NVS_IC_hKhERGCh: NovaScreen (NVS) Ion Channel Assay for human Potassium Channel ERG (KhERGCh) (AID 2283333). An outline of the steps:
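Cell-free radioligand competition binding on hERG protein extracted from CHO cells, read by filter-based scintillation counting 0.75 h after dosing. Primary screen at 25 uM in duplicate, actives followed in concentration series. Signal loss fitted versus DMSO.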

The target in test [2] is Small conductance calcium-activated potassium channel protein 1 (Rattus norvegicus) (UniProt P70606). The test can be described thus: NVS_IC_rKCaCh: NovaScreen (NVS) Ion Channel Assay for rat Potassium Channel, Ca2+ Act., VI (KCaCh) (AID 2283336). An outline of the steps: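 Radioligand binding to rat forebrain membranes, cell-free, read 1 hour after dosing by filter-based scintillation counting. Compounds first run in duplicate at 25 uM, actives then in concentration series; loss of signal vs DMSO indicates displacement.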

The nature of test [3]: NVS_IC_rCaBTZCHL: NovaScreen (NVS) Ion Channel Assay for Calcium Channel, Type L, Benzothiazepine Site (CaBTZCHL) (AID 2283337). Summed up:
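Competitive displacement of a site-specific radioligand from rat cortex membranes, measured as signal loss against DMSO baseline by filter radiodetection after 1.5 h. Single-point 25 uM primary screen.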

In test [4] the test system is guinea pig Histamine Receptor (H2), gene 100729734. Nature of the test: NVS_GPCR_gH2: NovaScreen (NVS) G Protein-Coupled Receptor Assay for guinea pig Histamine Receptor (H2) (AID 2283342). An outline of the steps:
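Radioligand displacement on guinea pig striatal membranes, 1 h after dosing, filter-based scintillation counting; loss of signal versus DMSO. Single-point screen at 25 uM in duplicate, then concentration-response up to 50 uM.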

Test [5] has as its target Estrogen receptor (Homo sapiens) (UniProt P03372). Nature of the test: OT_ER_ERaERa_1440: Odyssey Thera (OT) 24-hour HEK293T Protein-Complementation Assay for Estrogen Receptor-alpha/-alpha Homodimer (AID 2283349).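 Also: hits raise fluorescence above DMSO for agonists and antagonists alike.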 Summed up:
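Readout is the rise in mean fluorescence from reporter fragment complementation when ERα LBD (aa 310-547) units dimerize in HEK293T cells. Measured 24 h after dosing and analysed as increase over DMSO control.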

Test [6] concerns the target rat Thyrotropin Releasing Hormone Receptor (TRH), Trhr (gene 25570) (UniProt Q01717). The test can be described thus: NVS_GPCR_rTRH: NovaScreen (NVS) G Protein-Coupled Receptor Assay for rat Thyrotropin Releasing Hormone Receptor (TRH) (AID 2283329).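 Also: hit means lower bound tracer signal versus DMSO baseline.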 An outline of the steps: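 Test compounds are screened at 25 uM in duplicate against radioligand binding in rat forebrain membranes, with active pairs followed up over a concentration range. Detection uses filter-based radiodetection after a 4 h exposure.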

The subject of another test is NCBI gene 100848466. The test can be described thus: NVS_NR_bPR: NovaScreen (NVS) Nuclear Receptor Binding Assay for bovine Progextron Receptor (PR) (AID 2283343).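 Also: actives lower bound radioligand signal below DMSO meaning displacement of the label.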 An outline of the steps:
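Bovine uterine membrane preparation, cell-free; radioligand competitive displacement measured by scintillation counting 18 hours after dosing. Loss of signal versus DMSO baseline indicates binding; primary HTS single concentration 25 uM in duplicate, actives followed in concentration series.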

Test [7] concerns the target bovine Estrogen Receptor (ER), ESR1 (gene 407238) (UniProt P49884). The test can be described thus: NVS_NR_bER: NovaScreen (NVS) Nuclear Receptor Binding Assay for bovine Estrogen Receptor (ER) (AID 2283345).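 Also: actives lower the bound radioligand count which means they displace the ER ligand.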 An outline of the steps:
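Bovine uterine membranes; tritiated or iodinated radioligand; competitive displacement; 18 h; scintillation read; DMSO negative control; 25 uM duplicates, then concentration series for actives.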

The target in test [8] is chimpanzee Androgen Receptor (AR), AR (gene 747460) (UniProt O97775). The test can be described thus: NVS_NR_cAR: NovaScreen (NVS) Nuclear Receptor Binding Assay for chimpanzee Androgen Receptor (AR) (AID 2283346).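 Also: radioligand displacement from AR measured by scintillation counting in a cell-free assay.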 Summed up:
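Cell-free radioligand displacement using receptor protein extracted from Sf9/Sf21 cells; bound radioligand measured by scintillation counting 72 hours after chemical dosing. Loss of signal versus DMSO baseline indicates binding; primary screen single-concentration in duplicate at 25 uM, actives followed in concentration series.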

In test [9] the target is human Constitutive Androstane Receptor (CAR), NR1I3 (gene 9970) (UniProt Q14994). Nature of the test: NVS_NR_hCAR_Antagonist: NovaScreen (NVS) Nuclear Receptor Binding Assay for human Constitutive Androstane Receptor Antagonism (CAR) (AID 2283344). An outline of the steps:
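Cell-free TR-FRET binding read 1 h after dosing, antagonist mode; loss of signal versus DMSO baseline. Primary screen in duplicate at a single 25 uM; actives retested in concentration series.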

For test [10], the target named is human Androgen Receptor (AR), AR (gene 367) (UniProt P10275). The test can be described thus: NVS_NR_hAR: NovaScreen (NVS) Nuclear Receptor Binding Assay for human Androgen Receptor (AR) (AID 2283332). An outline of the steps:
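Actives from a duplicate 25 uM single-point screen went on to concentration series. Read-out after 20 h was scintillation counting of displaced radioligand in LnCAP extract, with DMSO as baseline.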

Test [11] deals with Estrogen receptor (Homo sapiens) (UniProt P03372). Nature of the test: NVS_NR_hER: NovaScreen (NVS) Nuclear Receptor Binding Assay for human Estrogen Receptor (ER) (AID 2283348). An outline of the steps: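 Cell-free radioligand binding with protein extracted from MCF7 cells; scintillation counting 18 hours after dosing. Loss of signal versus DMSO baseline read as displacement; primary single-concentration screen at 25 uM in duplicate, actives retested in concentration series.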
Sequence of Estrogen receptor (Homo sapiens) (P03372 whole entry, looked up, the tested form may be a part): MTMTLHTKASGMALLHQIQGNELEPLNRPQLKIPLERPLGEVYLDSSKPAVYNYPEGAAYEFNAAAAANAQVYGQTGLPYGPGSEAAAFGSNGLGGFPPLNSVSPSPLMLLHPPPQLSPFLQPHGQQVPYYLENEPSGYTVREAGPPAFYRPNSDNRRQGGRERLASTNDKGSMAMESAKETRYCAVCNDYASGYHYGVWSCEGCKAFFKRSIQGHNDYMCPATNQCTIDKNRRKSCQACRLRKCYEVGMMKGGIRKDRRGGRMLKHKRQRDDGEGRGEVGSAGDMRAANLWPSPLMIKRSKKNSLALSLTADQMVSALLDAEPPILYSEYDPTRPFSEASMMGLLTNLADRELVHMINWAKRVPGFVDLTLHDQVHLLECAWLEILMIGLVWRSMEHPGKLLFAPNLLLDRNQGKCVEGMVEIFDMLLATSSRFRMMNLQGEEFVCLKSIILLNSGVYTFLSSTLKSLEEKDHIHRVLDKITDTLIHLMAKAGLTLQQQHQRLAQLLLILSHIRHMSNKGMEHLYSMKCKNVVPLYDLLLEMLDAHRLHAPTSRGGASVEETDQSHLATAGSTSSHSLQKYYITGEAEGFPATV

The target in test [12] is rat Gamma-Aminobutyric Acid Type A Receptor, Non-Selective (GABAR-NonSelective), Gabra1 (gene 29705) (UniProt P62813). Nature of the test: NVS_LGIC_rGABAR_NonSelective: NovaScreen (NVS) Ligand-Gated Ion Channel Assay for rat Gamma-Aminobutyric Acid Type A Receptor, Non-Selective (GABAR-NonSelective) (AID 2283326). An outline of the steps:
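Radioligand displacement on rat whole-brain extract, 1 h, filter scintillation readout; signal loss fitted versus DMSO. Primary screen in duplicate at 25 uM; hits (e.g. ≥30% inhibition) retested in concentration-response up to 50 uM.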

Test [13] addresses Glutamate receptor ionotropic, kainate 1 (Rattus norvegicus) (UniProt P22756). The test can be described thus: NVS_IC_rKAR: NovaScreen (NVS) Ion Channel Assay for rat Kainic Acid Receptors (KAR) (AID 2283334; active = hit-call score of the fitted dose curve at least 0.9, where 1 is the maximum; inactive = score below 0.9). An outline of the steps: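 Radioligand displacement binding using rat forebrain membranes, 1 h incubation, filter-based scintillation counting. Screened in duplicate at 25 uM, with actives retested in concentration-response up to 50 uM; fitted against DMSO.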

The target in test [14] is bovine Gamma-Aminobutyric Acid Type A Receptor Agonist (GABAR Agonist), GABRA1 (gene 780973) (UniProt P08219). Nature of the test: NVS_LGIC_bGABAR_Agonist: NovaScreen (NVS) Ligand-Gated Ion Channel Assay for bovine Gamma-Aminobutyric Acid Type A Receptor Agonist (GABAR Agonist) (AID 2283338). An outline of the steps:
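Radioligand binding to bovine cerebellar membranes in agonist format, read by filter-based scintillation counting after 1 h. Primary screen in duplicate at 25 uM, with actives followed in concentration series. Gain of signal versus DMSO.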

In test [15] the target is Bile acid receptor (Homo sapiens) (UniProt Q96RI1). The test can be described thus: NVS_NR_hFXR_Antagonist: NovaScreen (NVS) Nuclear Receptor Binding Assay for human Farnesoid X Receptor Antagonism (FXR) (AID 2283350). Summed up: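 Cell-free TR-FRET ligand-binding read-out on human FXR (NR1H4) in antagonist mode, measured 1 h after dosing. Primary screen in duplicate at 25 uM, actives retested in concentration series; signal loss scored versus DMSO.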

Sequence of bovine Estrogen Receptor (ER), ESR1 (gene 407238) (P49884 whole entry, looked up): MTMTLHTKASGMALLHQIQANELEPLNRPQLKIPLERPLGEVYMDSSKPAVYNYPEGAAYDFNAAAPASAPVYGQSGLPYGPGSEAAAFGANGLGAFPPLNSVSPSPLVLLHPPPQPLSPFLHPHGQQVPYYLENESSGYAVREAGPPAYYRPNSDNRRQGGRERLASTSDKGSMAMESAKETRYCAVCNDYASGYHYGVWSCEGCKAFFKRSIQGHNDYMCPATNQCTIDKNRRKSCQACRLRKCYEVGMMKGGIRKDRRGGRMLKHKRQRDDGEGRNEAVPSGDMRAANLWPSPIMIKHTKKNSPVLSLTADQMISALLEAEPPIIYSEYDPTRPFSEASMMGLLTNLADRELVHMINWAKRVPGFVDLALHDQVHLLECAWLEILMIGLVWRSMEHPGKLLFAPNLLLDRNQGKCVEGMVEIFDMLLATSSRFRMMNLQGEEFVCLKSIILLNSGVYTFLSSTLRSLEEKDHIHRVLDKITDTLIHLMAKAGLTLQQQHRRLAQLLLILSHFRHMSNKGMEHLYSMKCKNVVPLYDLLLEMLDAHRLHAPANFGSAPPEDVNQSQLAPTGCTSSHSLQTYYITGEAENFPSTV
Sequence of chimpanzee Androgen Receptor (AR), AR (gene 747460) (O97775 whole entry, looked up): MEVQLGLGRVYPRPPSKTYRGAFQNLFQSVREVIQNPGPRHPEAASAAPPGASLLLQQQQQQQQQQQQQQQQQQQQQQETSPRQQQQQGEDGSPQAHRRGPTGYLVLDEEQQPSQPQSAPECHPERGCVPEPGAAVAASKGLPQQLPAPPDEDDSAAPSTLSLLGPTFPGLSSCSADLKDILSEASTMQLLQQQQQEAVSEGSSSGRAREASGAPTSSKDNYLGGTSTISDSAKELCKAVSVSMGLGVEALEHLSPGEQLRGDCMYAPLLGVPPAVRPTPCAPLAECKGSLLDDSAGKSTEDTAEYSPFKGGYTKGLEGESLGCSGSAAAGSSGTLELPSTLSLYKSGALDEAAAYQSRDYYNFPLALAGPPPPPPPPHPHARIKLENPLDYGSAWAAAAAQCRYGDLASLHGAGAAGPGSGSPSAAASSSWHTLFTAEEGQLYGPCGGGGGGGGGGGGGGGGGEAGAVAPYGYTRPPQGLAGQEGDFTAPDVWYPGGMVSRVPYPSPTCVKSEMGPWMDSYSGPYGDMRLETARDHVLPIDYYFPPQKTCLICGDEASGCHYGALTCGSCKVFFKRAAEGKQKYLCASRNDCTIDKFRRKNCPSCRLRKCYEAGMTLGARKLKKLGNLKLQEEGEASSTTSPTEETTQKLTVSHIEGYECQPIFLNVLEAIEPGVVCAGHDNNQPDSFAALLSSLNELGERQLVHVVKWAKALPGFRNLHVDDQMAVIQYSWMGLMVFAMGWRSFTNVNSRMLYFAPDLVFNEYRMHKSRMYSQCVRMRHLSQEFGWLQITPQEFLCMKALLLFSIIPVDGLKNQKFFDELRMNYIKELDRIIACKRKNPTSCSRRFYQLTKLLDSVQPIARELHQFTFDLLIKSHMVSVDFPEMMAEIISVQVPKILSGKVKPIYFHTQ
Sequence of human Androgen Receptor (AR), AR (gene 367) (P10275 whole entry, looked up): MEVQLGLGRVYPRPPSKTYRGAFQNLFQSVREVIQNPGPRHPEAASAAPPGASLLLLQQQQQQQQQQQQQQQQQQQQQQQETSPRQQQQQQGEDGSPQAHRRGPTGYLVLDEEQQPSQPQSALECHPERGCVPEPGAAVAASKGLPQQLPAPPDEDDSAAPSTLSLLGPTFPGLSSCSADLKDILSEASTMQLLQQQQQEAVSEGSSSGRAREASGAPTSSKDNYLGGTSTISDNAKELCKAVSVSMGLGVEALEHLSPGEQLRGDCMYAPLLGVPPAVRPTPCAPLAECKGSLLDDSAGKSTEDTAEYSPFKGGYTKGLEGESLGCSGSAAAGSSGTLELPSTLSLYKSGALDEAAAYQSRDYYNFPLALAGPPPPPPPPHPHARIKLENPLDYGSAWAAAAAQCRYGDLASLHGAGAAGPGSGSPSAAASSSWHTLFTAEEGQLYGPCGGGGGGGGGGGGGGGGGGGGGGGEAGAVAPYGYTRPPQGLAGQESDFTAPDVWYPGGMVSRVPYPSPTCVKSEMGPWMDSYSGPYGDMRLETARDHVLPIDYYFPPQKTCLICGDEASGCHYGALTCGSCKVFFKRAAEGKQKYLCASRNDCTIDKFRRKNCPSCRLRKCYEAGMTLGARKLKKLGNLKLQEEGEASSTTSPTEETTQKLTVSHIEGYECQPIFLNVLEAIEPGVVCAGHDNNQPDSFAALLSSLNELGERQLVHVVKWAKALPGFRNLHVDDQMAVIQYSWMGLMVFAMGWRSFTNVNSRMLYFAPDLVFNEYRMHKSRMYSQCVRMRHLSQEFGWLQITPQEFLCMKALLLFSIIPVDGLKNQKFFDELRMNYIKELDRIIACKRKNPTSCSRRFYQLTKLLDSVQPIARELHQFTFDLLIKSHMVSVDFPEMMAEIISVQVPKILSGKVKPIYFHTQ
Sequence of Voltage-gated inwardly rectifying potassium channel KCNH2 (Homo sapiens) (Q12809 whole entry, looked up): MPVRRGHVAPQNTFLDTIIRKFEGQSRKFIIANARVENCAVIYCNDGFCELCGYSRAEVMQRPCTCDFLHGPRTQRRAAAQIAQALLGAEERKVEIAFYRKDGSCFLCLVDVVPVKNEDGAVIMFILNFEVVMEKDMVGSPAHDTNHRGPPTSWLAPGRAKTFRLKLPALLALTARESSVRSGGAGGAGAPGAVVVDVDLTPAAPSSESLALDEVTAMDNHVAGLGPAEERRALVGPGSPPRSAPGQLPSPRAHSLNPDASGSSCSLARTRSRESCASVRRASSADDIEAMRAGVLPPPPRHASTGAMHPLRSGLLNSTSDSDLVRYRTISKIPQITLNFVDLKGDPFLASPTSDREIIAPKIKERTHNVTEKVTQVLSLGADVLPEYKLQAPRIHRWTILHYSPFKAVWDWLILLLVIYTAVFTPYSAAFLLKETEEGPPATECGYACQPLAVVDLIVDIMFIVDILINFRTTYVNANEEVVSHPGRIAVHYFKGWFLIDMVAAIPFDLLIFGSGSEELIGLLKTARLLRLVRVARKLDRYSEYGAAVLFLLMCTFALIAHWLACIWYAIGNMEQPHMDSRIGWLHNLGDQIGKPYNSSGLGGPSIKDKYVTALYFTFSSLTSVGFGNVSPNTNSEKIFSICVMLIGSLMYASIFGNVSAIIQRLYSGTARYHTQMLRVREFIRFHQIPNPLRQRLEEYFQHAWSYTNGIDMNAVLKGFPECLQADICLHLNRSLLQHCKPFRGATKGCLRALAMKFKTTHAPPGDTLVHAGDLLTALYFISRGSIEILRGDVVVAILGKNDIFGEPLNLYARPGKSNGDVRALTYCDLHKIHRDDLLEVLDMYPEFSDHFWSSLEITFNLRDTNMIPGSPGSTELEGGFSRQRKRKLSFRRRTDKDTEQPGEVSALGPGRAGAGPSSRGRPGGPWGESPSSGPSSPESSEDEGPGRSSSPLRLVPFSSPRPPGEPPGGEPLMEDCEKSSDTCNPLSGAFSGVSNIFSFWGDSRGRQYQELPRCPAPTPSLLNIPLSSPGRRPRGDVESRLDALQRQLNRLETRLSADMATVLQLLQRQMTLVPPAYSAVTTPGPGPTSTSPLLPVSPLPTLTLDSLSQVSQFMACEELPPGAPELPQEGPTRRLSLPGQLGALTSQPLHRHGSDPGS
Sequence of human Constitutive Androstane Receptor (CAR), NR1I3 (gene 9970) (Q14994 whole entry, looked up): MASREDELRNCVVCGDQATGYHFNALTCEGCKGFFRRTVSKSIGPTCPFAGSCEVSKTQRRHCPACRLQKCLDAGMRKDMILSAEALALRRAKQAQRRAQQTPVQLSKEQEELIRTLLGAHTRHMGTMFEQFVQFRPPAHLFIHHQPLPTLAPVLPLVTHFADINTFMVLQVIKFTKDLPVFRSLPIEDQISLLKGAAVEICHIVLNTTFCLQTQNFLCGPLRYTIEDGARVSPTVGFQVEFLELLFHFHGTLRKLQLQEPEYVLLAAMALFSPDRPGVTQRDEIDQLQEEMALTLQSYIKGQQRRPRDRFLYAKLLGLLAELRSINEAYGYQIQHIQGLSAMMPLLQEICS
Sequence of bovine Gamma-Aminobutyric Acid Type A Receptor Agonist (GABAR Agonist), GABRA1 (gene 780973) (P08219 whole entry, looked up): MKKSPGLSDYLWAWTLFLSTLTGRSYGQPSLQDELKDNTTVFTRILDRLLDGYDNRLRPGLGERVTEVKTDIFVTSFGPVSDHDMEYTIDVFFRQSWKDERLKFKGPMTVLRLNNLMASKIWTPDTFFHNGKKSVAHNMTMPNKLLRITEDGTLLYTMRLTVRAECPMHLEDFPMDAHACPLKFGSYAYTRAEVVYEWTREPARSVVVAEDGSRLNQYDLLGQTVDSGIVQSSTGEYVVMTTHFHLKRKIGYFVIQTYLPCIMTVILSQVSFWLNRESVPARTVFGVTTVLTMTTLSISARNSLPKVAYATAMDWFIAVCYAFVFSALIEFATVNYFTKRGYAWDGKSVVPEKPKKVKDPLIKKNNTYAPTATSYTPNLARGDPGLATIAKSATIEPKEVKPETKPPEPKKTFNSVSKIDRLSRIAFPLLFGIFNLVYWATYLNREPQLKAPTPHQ

As to `CC(=O)NC1(c2cccc(F)c2)CCN(CC[C@@]2(c3ccc(Cl)c(Cl)c3)CN(c3ccccc3)C(=O)CO2)CC1`, the figures for the AC50 in test [1], in test [3] and in [4] were 14 µM (active), 0.835 µM (active) and 8.91 µM (active), respectively. Further, the outcome in test [2] and in test [5] was inactive.

Consider `C#C[C@]1(O)CC[C@H]2[C@@H]3CCC4=CC(=O)CC[C@@H]4[C@H]3CC[C@@]21C`, for which the molecule was called inactive in test [6] and in test [7]. The half-maximal activity concentration (AC50) is 0.0183 µM (active) in the test on NCBI gene 100848466; 5.99 nM (active) and 4.99 nM (active) in test [8].

For `CCCOc1sc(C(=O)N2CCC(c3cc(CN)ccc3F)CC2)c(C)c1Br`, the figures for the AC50 in test [1], in test [3] and in test [4] were 7.87 µM (active), 3.64 µM (active) and 7.46 µM (active), respectively.

On to `COCC(C)OCC(C)O` (stereo not drawn), for which the molecule was called inactive in [9].

For `Oc1cc2ccccc2c2ccccc12`, the values for the AC50 (in [10]; with NCBI gene 100848466; in [8]) were 19.2 µM (active), 18 µM (active) and 10.1 µM (active), respectively. Also, the molecule was classed as inactive in test [7] and in test [11].

Consider `CCN(CC)CCNc1ccc(CNC=O)c2sc3ccc(OC)cc3c(=O)c12`, for which the outcome in test [12], in test [7], in test [8] and in test [11] was inactive. The values for the AC50 in test [3] and in test [4] were 19.2 µM (active) and 11.3 µM (active), respectively.

With `OCCC(F)(F)C(F)(F)C(F)(F)C(F)(F)C(F)(F)C(F)(F)C(F)(F)C(F)(F)F`, the call in [13], in [14], in test [7], in [11] and in [5] was inactive.

`Cc1oc(-c2ccccc2)nc1CCOc1ccc(C[C@H](Nc2ccccc2C(=O)c2ccccc2)C(=O)O)cc1`: the concentration at half-maximal activity (AC50) in test [10] was 1.92 µM (active). In addition, the outcome in test [7], in test [8] and in test [11] was inactive.

Regarding `COC(=O)CCCCC(=O)OC`, in test [13], the molecule was called inactive.

For the molecule `O=C(OCCOCCOC(=O)c1ccccc1)c1ccccc1`, the molecule was classed as inactive in test [14], in test [9], in [5] and in [15].

One may read the AC50 as the midpoint of the concentration-response curve, whichever way the signal moves.

The values above are taken from PubChem BioAssay (EPA / NIEHS).
